# Target: Small nuclear ribonucleoprotein G (UniProt P62308)
# Experiment: cross-link between two proteins; cross-linking mass spectrometry
substance,measurement,value
"Small nuclear ribonucleoprotein-associated proteins B and B', P14678",listed as a hit,yes

# — PMC10943123
